Structures are written as SMILES. This is part of a sample that, as a whole, favours compounds with a hit. Of some 83,000 tested, about 20% had one in any assay.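 For each line, cells grew in 96-well plates with the test compound present at a single concentration for 48 hours.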 A number with no mark means an inactive call. The source made the active and inactive calls. The calls were made as follows: active = growth percent below 10; inactive = the rest.

Twelve compounds from PubChem BioAssay (NCI) can be followed below.

Among the test systems are RPMI-8226 leukemia; OVCAR-8 ovarian; OVCAR-5 ovarian; OVCAR-4 ovarian; SK-OV-3 ovarian; IGROV1 ovarian; OVCAR-3 ovarian; HS 578T breast; NCI/ADR-RES ovarian; T-47D breast.
Assay in all cases: NCI-60 one-dose screen, 48 h (100 = growth as untreated, 0 = no growth, -100 = all killed)
What all share (settings): 10 µM unless noted

Consider `COc1cc(-c2csc(NC(=O)Nc3ccc(Cl)cc3)n2)cc(OC)c1OC`, for which the growth with RPMI-8226 leukemia is 8.27% (active); with OVCAR-8 ovarian it was 10.4%; in the test with OVCAR-5 ovarian, 76.9%; in the test on OVCAR-4 ovarian it was 9.02% (active); with SK-OV-3 ovarian, 53.5%; in the test on IGROV1 ovarian, 42.6%. Moreover, the growth in the test with OVCAR-3 ovarian is 19.4%; with HS 578T breast, 58.9%; in the test with NCI/ADR-RES ovarian it was 7% (active); in the test with T-47D breast, -7.45% (active).

For the compound `O=c1c2ccccc2oc2ccc(OCCCCCN3CCCCCC3)cc12`, the growth with RPMI-8226 leukemia was 57.3%; in the test on OVCAR-8 ovarian, 75.5%; with OVCAR-5 ovarian, 92%; with OVCAR-4 ovarian, 73.1%; with SK-OV-3 ovarian, 93.5%; in the test on IGROV1 ovarian, 77.2%. Further, the growth with OVCAR-3 ovarian is 87.1%; in the test on HS 578T breast, 88.8%; with NCI/ADR-RES ovarian, 77.8%; with T-47D breast, 58.8%.

On to `COCCc1n(Cc2ccc3ccccc3c2)c2ccccc2[n+]1Cc1ccc2ccccc2c1`, for which the growth is -52.7% (active) in the test on RPMI-8226 leukemia; -54.6% (active) with OVCAR-8 ovarian; -2.95% (active) in the test with OVCAR-5 ovarian; -4.37% (active) with OVCAR-4 ovarian; -14.6% (active) in the test with SK-OV-3 ovarian; -63.4% (active) in the test on IGROV1 ovarian. Further, the growth is -72.8% (active) with OVCAR-3 ovarian, -6.4% (active) in the test on HS 578T breast, 84.4% in the test with NCI/ADR-RES ovarian and -16.7% (active) in the test with T-47D breast.

Regarding `CCOC(=O)c1c(C)nc2c(c1N)/C(=C/c1cccs1)C(=O)N2Cc1ccccc1`, the growth was -21.2% (active) in the test with RPMI-8226 leukemia; 70.7% with OVCAR-8 ovarian; 119% in the test on OVCAR-5 ovarian; 82.3% in the test on OVCAR-4 ovarian; 96.6% with SK-OV-3 ovarian; 48% in the test on IGROV1 ovarian. The growth is 53.2% with OVCAR-3 ovarian, 93.2% in the test on HS 578T breast, 79% with NCI/ADR-RES ovarian and 43% with T-47D breast.

Turning to `O=C1CCc2ccccc2N1`, the growth is 106% with RPMI-8226 leukemia; 105% in the test with OVCAR-8 ovarian; 103% with OVCAR-5 ovarian; 94.7% in the test on OVCAR-4 ovarian; 108% with SK-OV-3 ovarian; 98.4% with IGROV1 ovarian. For the same compound, the growth in the test on OVCAR-3 ovarian was 102%; with HS 578T breast, 103%; in the test on NCI/ADR-RES ovarian it was 101%; in the test with T-47D breast, 109%.

With `N#CC(C#N)=C1NC(c2ccccc2)=C(c2ccccc2)C(c2ccccc2Cl)=C1C#N`, the growth with RPMI-8226 leukemia was 113%; with OVCAR-8 ovarian, 88.1%; in the test on OVCAR-5 ovarian it was 105%; in the test with OVCAR-4 ovarian, 117%; with SK-OV-3 ovarian, 103%; in the test with IGROV1 ovarian it was 108%. Moreover, the growth in the test with OVCAR-3 ovarian was 108%; in the test on HS 578T breast it was 120%; in the test with NCI/ADR-RES ovarian, 96%; in the test with T-47D breast, 102%.

Regarding `Nc1n[nH]c2cccc(C#Cc3cccc(NC(=O)c4cc(N5CCOCC5)cc(C(F)(F)F)c4)c3)c12`, the growth in the test on RPMI-8226 leukemia is 40.5%; with OVCAR-8 ovarian, 45.5%; in the test on OVCAR-5 ovarian it was 42.4%; with OVCAR-4 ovarian it was 51.5%; with SK-OV-3 ovarian, 35.1%; with IGROV1 ovarian it was 9.97% (active). The growth with OVCAR-3 ovarian was 67.3%; with HS 578T breast, 40.5%; in the test on NCI/ADR-RES ovarian, 47%; in the test with T-47D breast, 28.3%.

In the case of `COc1ccc2oc(=O)cc(-c3nc4ccc(N)cc4[nH]3)c2c1`, the growth in the test on RPMI-8226 leukemia is 83.4%; in the test with OVCAR-8 ovarian it was 89.9%; with OVCAR-5 ovarian, 92.6%; in the test on OVCAR-4 ovarian, 95.8%; in the test with SK-OV-3 ovarian, 77.5%; in the test with IGROV1 ovarian, 76.7%. The growth was 86.2% in the test with OVCAR-3 ovarian, 81.5% with HS 578T breast, 88% in the test with NCI/ADR-RES ovarian and 51.8% in the test with T-47D breast.

Turning to `OCCNc1nc(NCCO)nc(Nc2ccc(C3=NN(c4cc(Cl)cc(Cl)c4)C(c4ccc(C(F)(F)F)cc4)C3)cc2)n1` (stereo not given), the growth is -1.42% (active) with RPMI-8226 leukemia; 39.5% with OVCAR-8 ovarian; 89% in the test with OVCAR-5 ovarian; 53.6% in the test with OVCAR-4 ovarian; 70.1% in the test with SK-OV-3 ovarian; 41.7% in the test on IGROV1 ovarian. Further, the growth in the test with OVCAR-3 ovarian was 4.39% (active); in the test on HS 578T breast it was 43.6%; in the test on NCI/ADR-RES ovarian it was 55.6%; in the test with T-47D breast it was 53.5%.

For `COc1cc(C2=NN(c3ccccc3)C(c3cccc(Nc4ccnc5cc(C(F)(F)F)ccc45)c3)C2)cc(OC)c1OC` (stereo not given), the growth with RPMI-8226 leukemia was 65.1%; in the test with OVCAR-8 ovarian, 91.7%; in the test with OVCAR-5 ovarian, 104%; in the test with OVCAR-4 ovarian, 91%; in the test on SK-OV-3 ovarian it was 94.7%; in the test on IGROV1 ovarian, 77.9%. The growth is 88.1% in the test with OVCAR-3 ovarian, 99% in the test with HS 578T breast, 80.9% in the test with NCI/ADR-RES ovarian and 76.5% with T-47D breast.

As to `COc1cc(C(=O)N2CCN(c3ccccc3OC)CC2)c(NC(=O)c2cnccn2)cc1OCc1ccccc1`, the growth in the test with RPMI-8226 leukemia was 65.9%; in the test with OVCAR-8 ovarian it was 91.1%; with OVCAR-5 ovarian, 90.8%; in the test with OVCAR-4 ovarian it was 79%; with SK-OV-3 ovarian, 90.2%; in the test on IGROV1 ovarian, 63.9%. Also, the growth is 92.7% in the test with OVCAR-3 ovarian, 103% in the test with HS 578T breast, 78.9% with NCI/ADR-RES ovarian and 66.8% in the test with T-47D breast.

`Nc1cc(N)nc(SCC(=O)O)n1`: the growth was 102% in the test on RPMI-8226 leukemia; 100% with OVCAR-8 ovarian; 107% in the test with OVCAR-5 ovarian; 106% with OVCAR-4 ovarian; 105% in the test with SK-OV-3 ovarian; 106% in the test on IGROV1 ovarian. Also, the growth in the test with OVCAR-3 ovarian is 111%; in the test with HS 578T breast, 99.6%; in the test with NCI/ADR-RES ovarian, 104%; with T-47D breast, 105%.
